The values that follow come from PubChem BioAssay (NCATS).

Results filed as inconclusive are left out. A call without a number means that no potency is given here. Active and inactive are the calls of the source. The call rests on the fitted dose curve; in most records, active means well fitted inhibition curve with a large enough effect; inconclusive means small, poorly fitted or top-dose-only effect; inactive means flat fitted curve, though single readings scatter.

Sequence of Calcium and integrin-binding protein 1 (Homo sapiens) (Q99828 whole entry, looked up): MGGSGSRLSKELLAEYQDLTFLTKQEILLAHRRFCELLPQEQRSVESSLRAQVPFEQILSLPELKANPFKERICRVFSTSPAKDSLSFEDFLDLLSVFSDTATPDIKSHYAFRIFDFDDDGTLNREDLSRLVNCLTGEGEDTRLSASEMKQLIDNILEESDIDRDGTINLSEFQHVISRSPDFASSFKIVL

For the assay, the target named is Calcium and integrin-binding protein 1 (Homo sapiens) (UniProt Q99828). Description: Primary qHTS for Identification of Calcium Integrin Binding Protein 1 (CIB1) Competitor (AID 1508620).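 Further: GST tagged CIB1 binding a fluorescein labelled alphaIIb integrin peptide tracer; top concentration of the series differs between compounds.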 The conditions noted are these: CIB1-GST / FITC-alphaIIb peptide fluorescence polarization; series mostly up to 57.7 µM. Summed up:
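Fluorescence polarization competition: CIB1-GST (1 uM final) preincubated with compound 15 min at room temperature, then FITC-labeled alphaIIb peptide (100 nM final) added for another 15 min. Polarization read at Ex 480/Em 540.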
In general terms: qHTS replaces the single test concentration by a dilution series.
Turning to `CC1=CCC2C(C)(CO)CCCC2(C)C1CC12OC1C(O)C(CO)=CC2O` (stereo unspecified), the Potency result is “inactive”.

`CC(C)=CCC[C@](C)(O[C@@H]1O[C@H](CO[C@@H]2OC[C@@H](O)[C@H](O)[C@H]2O)[C@@H](O)[C@H](O)[C@H]1O)[C@H]1CC[C@]2(C)[C@@H]1[C@H](O)C[C@@H]1[C@@]3(C)CC[C@H](O[C@@H]4O[C@H](CO)[C@@H](O)[C@H](O)[C@H]4O[C@@H]4O[C@H](CO)[C@@H](O)[C@H](O)[C@H]4O)C(C)(C)[C@@H]3CC[C@]12C`: the Potency result is “inactive”.

For `CCCCS(=O)(=O)Nc1ncnc(OCCOc2ncc(Br)cn2)c1-c1ccc(Br)cc1`, the Potency result is “inactive”.

With `COC(=O)CC1(O)C(=O)Nc2ccccc21` (stereo unspecified), the Potency entry was “inactive”.

As for `O=C(O[C@H]1[C@@H]2C=CO[C@@H](O[C@@H]3O[C@H](CO)[C@@H](O)[C@H](O)[C@H]3O)[C@@H]2[C@@]2(CO)O[C@@H]12)c1ccc(O)c(O)c1`, the Potency result was “inactive”.

With `COc1ccc(/C=C/C(=O)O[C@@H]2[C@@H](O)[C@H](C)O[C@@H](OC3C4C=COC(O[C@@H]5O[C@H](CO)[C@@H](O)[C@H](O)[C@H]5O)C4C4(CO)OC34)[C@@H]2O)cc1OC` (stereo partly specified), the Potency entry is “inactive”.

In the case of `NC(=O)c1cccc(-c2cc(O)cc(OC(=O)NC3CCCCC3)c2)c1`, the Potency result was “inactive”.

Turning to `NC(=O)Nc1cc(-c2ccc(CN3CCOCC3)c(F)c2)sc1C(=O)N[C@H]1CCCNC1`, the Potency result was “inactive”.

Consider `CC(C)CC(=O)OC[C@H]1O[C@@](COC(=O)CC(C)C)(O[C@H]2O[C@H](CO)[C@@H](O)[C@H](O)[C@H]2O)[C@@H](OC(=O)CC(C)C)[C@@H]1OC(=O)CC(C)C`, for which the Potency entry is “inactive”.

Take `CC[C@H](C)/C=C(C)/C=C/C(=O)Cc1cc(O)c(C)c(O)c1C=O`: the Potency entry was “inactive”.

For `COC(=O)CC[C@@H](C)[C@H]1CC[C@H]2[C@@H]3CC(=O)[C@H]4C[C@H](OC(C)=O)CC[C@]4(C)[C@H]3CC[C@]12C`, the Potency result was “inactive”.

Consider `CC(CO[C@@H]1O[C@H](COC(=O)/C=C/c2ccc(O)c(O)c2)[C@@H](O)[C@H](O)[C@H]1O)C1(O)COC(=O)C1` (stereo partly specified), for which the Potency result is “inactive”.

`C=C1C[C@@]23CC[C@@H]4[C@](C)(C(=O)O)CCC[C@@]4(C)C2=CC[C@H]1C3`: the Potency entry was “inactive”.

For the compound `CCc1cc2c(=O)c(-c3nc4ccccc4s3)coc2c(CN2CCCCC2)c1O`, the Potency entry is “inactive”.

As to `CNC(=O)[C@H]1O[C@@H](n2cnc3c(NCc4ccc(N)c(I)c4)ncnc32)[C@H](O)[C@@H]1O`, the Potency result was “inactive”.

As to `CO[C@H]1C=C2C(CC[C@H](O[C@@H]3O[C@H](CO)[C@@H](O)[C@@H](O)[C@H]3O)C2(C)C)[C@]2(C)CC[C@]3(C)C([C@H](C)C(O)C(C=C(C)C)O[C@@H]4O[C@H](CO)[C@@H](O)[C@@H](O)[C@H]4O)CC[C@@]3(C)C12` (stereo partly specified), the Potency result was “inactive”.

As to `C[C@@H]1CC[C@]2(C(=O)O)CC[C@]3(C(=O)O)C(=CCC4[C@@]5(C)CC[C@H](O[C@@H]6O[C@@H](C)[C@H](O[C@@H]7O[C@H](CO)[C@@H](O)[C@H](O)[C@H]7O)[C@@H](O)[C@H]6O)C(C)(C)C5CC[C@]43C)C2[C@H]1C` (stereo partly specified), the Potency entry was “inactive”.

`CN1C(=O)c2ccccc2-n2c(nc3ccccc3c2=O)[C@@]12O[C@H]2c1ccccc1`: the Potency result was “inactive”.

For the compound `OC[C@H]1O[C@@H](n2cnc3c2NC=NC[C@H]3O)C[C@@H]1O`, the Potency entry was “inactive”.

Turning to `C=CCc1ccc(O[C@@H]2O[C@H](CO[C@@H]3O[C@@H](C)[C@H](O)[C@@H](O)[C@H]3O)[C@@H](O)[C@H](O)[C@H]2O)cc1`, the Potency result was “inactive”.

Consider `CC[C@H]1OC(=O)[C@H](C)[C@@H](O[C@H]2C[C@@](C)(OC)[C@@H](O)[C@H](C)O2)[C@H](C)[C@@H](O[C@@H]2O[C@H](C)C[C@H](N(C)C)[C@H]2O)[C@@](C)(O)C[C@@H](C)[C@@H]2N[C@@H](COCCOC)OC([C@H]2C)[C@]1(C)O`, for which the Potency result is “inactive”.

Turning to `CC12CC34C=CC(=O)C(C)(CCC(=O)O)C3C(CC1C4)O2` (stereo unspecified), the Potency entry is “inactive”.

Take `CC(C)C1=CC2=CCC3[C@](C)(CCC[C@@]3(C)C(=O)O)C2CC1=O` (stereo partly specified): the Potency result was “inactive”.

Turning to `O=C(O)C[C@H](O)C[C@H](O)/C=C/c1c(C2CC2)nc2ccccc2c1-c1ccc(F)cc1`, the Potency result is “inactive”.

Take `C=C/C=C/[C@@H]1OC[C@H](/C=C/C=C/C)[C@H]1O`: the Potency result was “inactive”.

On to `COc1ccc(/C=C/C(=O)O[C@@H]2[C@@H](OC(C)=O)[C@@H](OC(C)=O)[C@H](O[C@H]3[C@@H]4C=CO[C@@H](O[C@@H]5O[C@H](CO)[C@@H](O)[C@H](O)[C@H]5O)[C@@H]4[C@@]4(CO)O[C@@H]34)O[C@H]2C)cc1O`, for which the Potency entry was “inactive”.
